Screening results (PubChem BioAssay)
Pf growth 96h: Primary qHTS for delayed death inhibitors of the malarial parasite plastid, 96 hour incubation; Potency, µM (series often up to 28.7 µM), usual class: inhibitors; actives 6.9% (n = 320,000); P. falciparum luciferase reporter growth, 96 h; AID 504834, 2011
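Two-generation exposure (96 h) targets delayed-death phenotype. Reporter parasites carrying integrated firefly luciferase, in red cells at 2% hematocrit and 0.05% parasitemia final, kept at 37 C, 5% CO2; luminescence loss indicates inhibition.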
Cycloheximide cs: Cycloheximide Counterscreen for Small Molecule Inhibitors of Shiga Toxin; cell reporter, cycloheximide protein synthesis inhibition counterscreen; max response, %; actives 12% (n = 300,000); AID 2314, 2010; in the data active = max response mostly above about 13%, no sharp cut-off; inactive = mostly below about 14%; note: read at 38.3 µM for the half of the compounds with a filed dose
AMA1 RON2 block: qHTS for Inhibitors of AMA1-RON; Towards Development of Antimalarial Drug Lead: Primary Screen; Plasmodium falciparum AMA1 (3D7) - RON2 peptide interaction; AlphaScreen AMA1-biotinylated RON2 peptide binding; Potency, µM (series often up to 58.2 µM), actives largely listed as inhibitors; actives 0.2% (n = 360,000); note: nearly all actives have a fitted effect of over 45% in size
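AMA1 (3D7) with his tag at 25 nM final met compounds first, then biotinylated RON2 peptide at 25 nM; detection used donor plus acceptor beads, 10 µg/mL apiece, read by AlphaScreen after 30 min at room temperature.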
Shiga toxin inh: A qHTS for Small Molecule Inhibitors of Shiga Toxin. AID 2315, 2010. actives 9.2% (n = 290,000). inhibition, % at 38.7 µM. Vero cells, Shiga toxin protein synthesis inhibition reporter; in the data active = inhibition mostly above about 28%, no sharp cut-off; inactive = mostly below about 43%
Pf growth 48h: Primary qHTS for delayed death inhibitors of the malarial parasite plastid, 48 hour incubation; P. falciparum luciferase growth in erythrocytes, 48 h; Potency, µM (series often up to 28.7 µM), usual class: inhibitors; actives 5.9% (n = 310,000); AID 504832, 2011
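Luciferase-expressing parasites in RBCs, 2% Hct / 0.1% parasitemia final; RPMI 1640 + 0.5% Albumax; 37 C, 5% CO2, one generation; luminescence read-out, lower signal = inhibition.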
HCV inh: qHTS Assay for Inhibitors of Hepatitis C Virus (HCV). AID 651820, 2012. Potency, µM (top dose mostly 41.8 µM), hits mostly inhibitors. actives 3.4% (n = 340,000). Huh7.5.1 HCVcc-Cre infection, luciferase reporter, 44 h
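1,000 cells/well; 4 h culture; + compound; + HCVcc-Cre (~0.5 moi); 44 h; luciferase substrate, RT 15 min; read 15 sec.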
Numbers stand for hits; [ ] = another dose, or the depositor's remark. In the library only some 21% were active in any assay of this set; here they are far more common. Unless noted, calls come from the whole dose curve; as a rule, active = well fitted curve in the direction sought with a large enough effect; inconclusive = small, poorly fitted or top-dose-only effect, or another doubt; inactive = no such curve, though single readings can be large; an effect the other way counts as inactive or inconclusive.

What do the screens show for `CCOC(=O)CNC(=O)C1(NC(=O)CNC(=O)OCc2ccccc2)CCCC1`?
AMA1 RON2 block: inactive; HCV inh: inactive

What do the screens show for `CC(C)c1ccc(/C=C/C(=O)N2CCOCC2)cc1`?
Pf growth 96h: inactive; Cycloheximide cs: 43; AMA1 RON2 block: inactive; Shiga toxin inh: 28; Pf growth 48h: inactive; HCV inh: inactive

Results for O=C1N(CCCl)c2ccc(Br)cc2C12OCCO2 ?
Pf growth 96h: inconclusive; Cycloheximide cs: inactive; AMA1 RON2 block: inactive; Pf growth 48h: inactive; HCV inh: inactive

How did COc1cc2nc(N3CCN(C(=O)OCc4ccccc4)[C@H](C(=O)NC(C)(C)C)C3)nc(N)c2cc1OC do in these assays?
Pf growth 96h: 5.2µM; Cycloheximide cs: inactive; AMA1 RON2 block: inactive; Shiga toxin inh: inactive; Pf growth 48h: 2.9µM; HCV inh: inconclusive

How did CCN(CC1CCCO1)C(=O)CCc1nnc(CCc2ccccc2)o1 (configuration not stated) do in these assays?
AMA1 RON2 block: inactive

How did COc1cccc(CN2CCN(C(=O)c3ccc(-c4ccccc4)cc3)CC2)c1OC do in these assays?
Pf growth 96h: 2.94µM; Cycloheximide cs: inactive; AMA1 RON2 block: inactive; Shiga toxin inh: inactive; Pf growth 48h: inactive; HCV inh: inactive

What do the screens show for `Cc1ccc(OC(C)C(=O)N2CC(=O)Nc3ccccc32)c(C)c1` (configuration not stated)?
Pf growth 96h: inconclusive; Cycloheximide cs: inactive; AMA1 RON2 block: inactive; Shiga toxin inh: inactive; Pf growth 48h: inactive; HCV inh: inactive

What do the screens show for `Cc1cc(C(=O)OCC(=O)Nc2ccccc2C(F)(F)F)on1`?
AMA1 RON2 block: inconclusive; HCV inh: inactive

What do the screens show for `Cc1ccc(-n2nc3c(c2NC(=O)c2ccc4c(c2)OCO4)CS(=O)C3)c(C)c1` (configuration not stated)?
Pf growth 96h: inactive; AMA1 RON2 block: inactive; Pf growth 48h: inactive; HCV inh: inactive

What do the screens show for `COC(=O)c1ccccc1S(=O)(=O)NNC(=O)c1nn(C)c(=O)c2ccccc12`?
AMA1 RON2 block: inactive; HCV inh: inactive

What do the screens show for `Fc1ccc(-c2n[nH]c(=S)n2Cc2ccccc2)cc1`?
Pf growth 96h: inconclusive; Cycloheximide cs: inactive; AMA1 RON2 block: inactive; Shiga toxin inh: inactive; Pf growth 48h: inactive; HCV inh: inactive

How did CCOC(=O)c1cc(Cl)c2c(ccc3ccccc32)n1 do in these assays?
AMA1 RON2 block: inactive

How did COc1ccc2c(=O)c(-c3ccccc3)coc2c1 do in these assays?
Pf growth 96h: inactive; Cycloheximide cs: 52; AMA1 RON2 block: inactive; Shiga toxin inh: 84; Pf growth 48h: inactive; HCV inh: inactive

How did CCC1CCCCN1C(=O)Cn1c(=O)n(CCCC(=O)NCc2ccco2)c(=O)c2sccc21 (configuration not stated) do in these assays?
Pf growth 96h: inactive; Cycloheximide cs: inactive; AMA1 RON2 block: inactive; Shiga toxin inh: inactive; Pf growth 48h: inactive; HCV inh: inactive

Results for CC(C)(C)c1csc(NC(=O)C2COc3ccccc3O2)n1 (configuration not stated) ?
Pf growth 96h: inactive; Cycloheximide cs: 42; AMA1 RON2 block: inactive; Shiga toxin inh: 87; Pf growth 48h: inactive; HCV inh: inactive

What do the screens show for `Cc1cc(=O)[nH]c(N/N=C/c2cccs2)n1`?
Pf growth 96h: inactive; Cycloheximide cs: 23.3; AMA1 RON2 block: inactive; Shiga toxin inh: inactive; Pf growth 48h: inactive; HCV inh: inactive

How did COc1ccc(Nc2c([N+](=O)[O-])ccc3c2=NC2(CCCCC2)N=3)cc1 do in these assays?
Pf growth 96h: inactive; Cycloheximide cs: inactive; AMA1 RON2 block: 8.9µM; Shiga toxin inh: inactive; Pf growth 48h: inconclusive; HCV inh: inconclusive

Results for C/C(=N\NC(=O)CC(C)C)c1ccc(N2CCCCC2)cc1 ?
Pf growth 96h: inactive; Cycloheximide cs: 26; AMA1 RON2 block: inactive; Shiga toxin inh: 71; Pf growth 48h: inactive; HCV inh: inconclusive
